# Publication doi:10.1101/2025.08.08.669391
# Columns and labels:
# Experiment in all cases: cross-linking mass spectrometry
# Conditions in all cases: DSSO, not determined
# [1] = target: AIF1L (UniProt Q9BQI0)
# [2] = target: B4GALNT4 (UniProt Q76KP1)
# [3] = target: CCT2 (UniProt P78371)
# [4] = target: CCT4 (UniProt P50991)
# [5] = target: MEPE (UniProt Q9NQ76)
# [6] = target: SF3B1 (UniProt O75533)
# [7] = target: SMC4 (UniProt Q9NTJ3)
# [8] = target: SNU13 (UniProt P55769)
# [9] = target: TPPP3 (UniProt Q9BW30)
# Sequence of UniProt Q9BW30 (Q9BW30 whole entry): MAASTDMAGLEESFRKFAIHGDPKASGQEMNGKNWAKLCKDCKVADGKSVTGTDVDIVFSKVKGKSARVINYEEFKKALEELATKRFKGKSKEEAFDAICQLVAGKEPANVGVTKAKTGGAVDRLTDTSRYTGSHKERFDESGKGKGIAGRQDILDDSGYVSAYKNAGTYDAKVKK
# [10] = target: TRIM28 (UniProt Q13263)
# [11] = target: XRCC5 (UniProt P13010)
# Sequence of UniProt Q9NTJ3 (Q9NTJ3 whole entry): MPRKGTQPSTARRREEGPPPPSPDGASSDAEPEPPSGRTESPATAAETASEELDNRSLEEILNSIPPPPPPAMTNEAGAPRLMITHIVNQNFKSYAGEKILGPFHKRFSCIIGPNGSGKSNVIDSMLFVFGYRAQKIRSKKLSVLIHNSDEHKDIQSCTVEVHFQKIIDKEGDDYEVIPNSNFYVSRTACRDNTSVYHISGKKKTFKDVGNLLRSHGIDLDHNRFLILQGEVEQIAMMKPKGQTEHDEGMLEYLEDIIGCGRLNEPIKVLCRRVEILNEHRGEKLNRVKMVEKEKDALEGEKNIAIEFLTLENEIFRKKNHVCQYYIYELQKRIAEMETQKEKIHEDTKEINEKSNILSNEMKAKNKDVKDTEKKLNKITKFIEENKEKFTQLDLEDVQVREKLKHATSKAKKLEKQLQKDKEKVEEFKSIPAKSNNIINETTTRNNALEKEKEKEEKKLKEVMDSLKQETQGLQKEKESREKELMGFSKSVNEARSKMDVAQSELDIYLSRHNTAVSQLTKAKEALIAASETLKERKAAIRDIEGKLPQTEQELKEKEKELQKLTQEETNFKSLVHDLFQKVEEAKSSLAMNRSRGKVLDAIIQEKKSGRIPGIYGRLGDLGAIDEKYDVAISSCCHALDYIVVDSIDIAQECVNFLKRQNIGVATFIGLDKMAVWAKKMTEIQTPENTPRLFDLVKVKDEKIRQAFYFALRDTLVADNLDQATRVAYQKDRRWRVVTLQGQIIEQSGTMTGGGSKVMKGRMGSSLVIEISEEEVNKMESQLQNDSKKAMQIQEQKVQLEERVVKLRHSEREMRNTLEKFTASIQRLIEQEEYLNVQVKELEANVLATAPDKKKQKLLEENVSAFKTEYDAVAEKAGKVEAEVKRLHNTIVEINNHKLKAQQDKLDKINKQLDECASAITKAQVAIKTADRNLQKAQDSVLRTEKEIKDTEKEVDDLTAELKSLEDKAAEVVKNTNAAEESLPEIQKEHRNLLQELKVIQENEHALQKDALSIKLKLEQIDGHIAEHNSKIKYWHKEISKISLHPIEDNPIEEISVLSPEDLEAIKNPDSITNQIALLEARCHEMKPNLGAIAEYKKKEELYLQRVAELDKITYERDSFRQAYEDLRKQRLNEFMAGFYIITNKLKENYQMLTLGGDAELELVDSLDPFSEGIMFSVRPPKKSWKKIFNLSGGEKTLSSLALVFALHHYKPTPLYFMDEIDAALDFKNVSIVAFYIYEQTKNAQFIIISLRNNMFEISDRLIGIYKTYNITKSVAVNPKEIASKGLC
# Sequence of UniProt P55769 (P55769 whole entry): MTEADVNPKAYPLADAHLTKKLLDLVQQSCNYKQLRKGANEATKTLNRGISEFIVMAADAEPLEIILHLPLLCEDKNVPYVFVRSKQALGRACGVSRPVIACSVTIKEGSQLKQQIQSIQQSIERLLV
# Sequence of CLEC4F (Q8N1N0 whole entry): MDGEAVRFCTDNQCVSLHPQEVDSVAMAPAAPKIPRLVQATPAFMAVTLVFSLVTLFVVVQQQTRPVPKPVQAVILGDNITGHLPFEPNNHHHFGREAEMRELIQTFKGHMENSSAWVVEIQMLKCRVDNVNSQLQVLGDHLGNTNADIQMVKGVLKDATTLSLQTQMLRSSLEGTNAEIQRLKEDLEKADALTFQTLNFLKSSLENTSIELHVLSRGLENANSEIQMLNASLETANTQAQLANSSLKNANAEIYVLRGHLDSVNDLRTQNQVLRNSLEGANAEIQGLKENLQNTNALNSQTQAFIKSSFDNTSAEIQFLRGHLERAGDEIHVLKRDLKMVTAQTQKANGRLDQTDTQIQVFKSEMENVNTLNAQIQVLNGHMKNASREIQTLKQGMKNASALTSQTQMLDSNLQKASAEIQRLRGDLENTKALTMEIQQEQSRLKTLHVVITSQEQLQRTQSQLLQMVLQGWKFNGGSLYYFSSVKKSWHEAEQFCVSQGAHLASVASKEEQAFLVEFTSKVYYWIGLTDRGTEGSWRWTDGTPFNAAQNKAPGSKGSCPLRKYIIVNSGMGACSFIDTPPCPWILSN
# Sequence of TCP1 (P17987 whole entry): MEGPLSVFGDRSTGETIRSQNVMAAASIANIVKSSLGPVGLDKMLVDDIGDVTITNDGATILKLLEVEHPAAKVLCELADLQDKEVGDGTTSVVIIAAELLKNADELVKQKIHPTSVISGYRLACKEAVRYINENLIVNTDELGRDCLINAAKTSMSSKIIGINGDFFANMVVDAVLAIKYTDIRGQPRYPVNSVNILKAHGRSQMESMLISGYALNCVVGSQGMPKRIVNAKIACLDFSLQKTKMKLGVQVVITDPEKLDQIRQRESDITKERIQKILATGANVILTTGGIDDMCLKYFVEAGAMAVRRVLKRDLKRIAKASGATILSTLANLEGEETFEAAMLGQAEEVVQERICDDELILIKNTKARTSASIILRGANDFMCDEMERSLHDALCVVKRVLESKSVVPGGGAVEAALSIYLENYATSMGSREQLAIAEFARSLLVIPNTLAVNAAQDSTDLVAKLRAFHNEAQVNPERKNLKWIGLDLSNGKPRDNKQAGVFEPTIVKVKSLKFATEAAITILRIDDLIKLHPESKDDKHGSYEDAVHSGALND
# Sequence of UniProt Q9NQ76 (Q9NQ76 whole entry): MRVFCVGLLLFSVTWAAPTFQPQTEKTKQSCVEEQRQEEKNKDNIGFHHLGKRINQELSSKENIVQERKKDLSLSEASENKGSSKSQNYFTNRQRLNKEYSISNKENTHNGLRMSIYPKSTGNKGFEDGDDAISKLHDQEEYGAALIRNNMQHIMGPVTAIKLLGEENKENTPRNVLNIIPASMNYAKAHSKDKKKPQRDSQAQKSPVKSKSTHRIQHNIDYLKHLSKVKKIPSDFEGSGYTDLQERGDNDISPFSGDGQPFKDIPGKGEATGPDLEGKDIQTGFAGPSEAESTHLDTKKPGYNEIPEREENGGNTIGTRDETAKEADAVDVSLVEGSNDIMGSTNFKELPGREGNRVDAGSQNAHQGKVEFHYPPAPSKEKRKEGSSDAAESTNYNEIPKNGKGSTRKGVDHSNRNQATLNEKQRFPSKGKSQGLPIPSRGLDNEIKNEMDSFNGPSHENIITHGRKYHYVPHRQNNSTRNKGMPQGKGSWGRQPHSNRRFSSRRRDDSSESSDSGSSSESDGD
# Sequence of UniProt Q76KP1 (Q76KP1 whole entry): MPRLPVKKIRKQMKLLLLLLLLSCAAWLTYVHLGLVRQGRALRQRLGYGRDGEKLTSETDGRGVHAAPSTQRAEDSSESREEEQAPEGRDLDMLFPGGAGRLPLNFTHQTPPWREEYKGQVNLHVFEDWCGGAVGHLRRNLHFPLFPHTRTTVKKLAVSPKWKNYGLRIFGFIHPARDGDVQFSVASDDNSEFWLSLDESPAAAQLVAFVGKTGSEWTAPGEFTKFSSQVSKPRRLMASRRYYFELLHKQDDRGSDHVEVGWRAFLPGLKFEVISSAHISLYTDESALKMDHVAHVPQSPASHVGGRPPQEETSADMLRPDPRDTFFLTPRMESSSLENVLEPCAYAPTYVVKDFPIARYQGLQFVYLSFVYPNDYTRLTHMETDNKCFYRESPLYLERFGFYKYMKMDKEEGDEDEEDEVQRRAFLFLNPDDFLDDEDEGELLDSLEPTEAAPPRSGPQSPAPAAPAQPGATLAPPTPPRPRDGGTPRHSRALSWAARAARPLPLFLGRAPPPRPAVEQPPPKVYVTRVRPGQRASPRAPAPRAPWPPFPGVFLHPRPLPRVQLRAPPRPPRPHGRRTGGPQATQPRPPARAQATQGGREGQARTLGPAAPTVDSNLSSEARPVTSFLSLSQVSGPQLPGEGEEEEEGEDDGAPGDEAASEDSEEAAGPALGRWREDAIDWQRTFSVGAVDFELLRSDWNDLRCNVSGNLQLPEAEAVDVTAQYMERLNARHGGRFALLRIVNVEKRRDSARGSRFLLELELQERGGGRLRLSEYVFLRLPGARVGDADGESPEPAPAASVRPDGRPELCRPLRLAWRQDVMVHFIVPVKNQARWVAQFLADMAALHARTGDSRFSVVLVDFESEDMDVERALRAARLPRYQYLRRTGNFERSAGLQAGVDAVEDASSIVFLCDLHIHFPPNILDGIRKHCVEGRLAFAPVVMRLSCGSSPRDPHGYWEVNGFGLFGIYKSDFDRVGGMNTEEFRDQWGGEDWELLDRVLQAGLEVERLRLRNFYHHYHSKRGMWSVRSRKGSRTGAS
# Sequence of EPHX2 (P34913 whole entry): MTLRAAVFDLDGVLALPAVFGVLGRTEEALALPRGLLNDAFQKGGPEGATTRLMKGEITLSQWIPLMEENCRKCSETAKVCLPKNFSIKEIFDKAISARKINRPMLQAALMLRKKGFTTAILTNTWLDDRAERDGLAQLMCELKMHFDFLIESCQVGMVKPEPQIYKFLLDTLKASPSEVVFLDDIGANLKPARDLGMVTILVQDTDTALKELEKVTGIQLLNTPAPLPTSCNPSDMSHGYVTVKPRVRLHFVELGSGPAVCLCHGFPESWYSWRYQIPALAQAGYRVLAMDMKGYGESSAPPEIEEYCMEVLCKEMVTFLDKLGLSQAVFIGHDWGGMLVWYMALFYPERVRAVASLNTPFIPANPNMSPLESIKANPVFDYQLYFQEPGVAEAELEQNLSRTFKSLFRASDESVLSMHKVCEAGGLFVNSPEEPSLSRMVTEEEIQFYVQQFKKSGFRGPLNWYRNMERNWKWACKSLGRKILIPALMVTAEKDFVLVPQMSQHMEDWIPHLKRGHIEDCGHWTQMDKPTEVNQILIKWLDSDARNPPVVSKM
# Sequence of UniProt Q9BQI0 (Q9BQI0 whole entry): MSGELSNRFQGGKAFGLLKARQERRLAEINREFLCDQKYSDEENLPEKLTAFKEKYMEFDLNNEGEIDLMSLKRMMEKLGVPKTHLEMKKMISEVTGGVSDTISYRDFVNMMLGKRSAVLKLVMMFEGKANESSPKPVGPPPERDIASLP
substance,measurement,setting,value
"CLEC4F, Q8N1N0",cross-linked residues,[1],K474 - K129
"EPRS1, P07814",cross-linked residues,[2],K300 - K232
"CCT4, P50991",cross-linked residues,[3],K21 - K522
"TCP1, P17987",cross-linked residues,[4],K126 - K55
"EPHX2, P34913",cross-linked residues,[5],K55 - K369
"HTATSF1, O43719",cross-linked residues,[6],K297 - K333
"SMC2, O95347",cross-linked residues,[7],K580 - K731
"NOP56, O00567",cross-linked residues,[8],K396 - K86
"VIM, P08670",cross-linked residues,[9],K223 - K48
"BCL9, O00512",cross-linked residues,[10],K1244 - K289
"XRCC6, P12956",cross-linked residues,[11],K317 - K282
